Compound activity deposited in PubChem BioAssay by Sanford-Burnham Center for Chemical Genomics.
DUSP3 inh: VHR1 phosphatase inhibitors, primary screen, biochemical, colorimetric, HTS; 50,000 compounds, 0.7% hits; recombinant VHR phosphatase, colorimetric substrate read-out; inhibition, % at 20 µM; Dual specificity protein phosphatase 3 (Homo sapiens), P51452; in the data active = inhibition above about 60%
Target sequence (P51452 whole entry, looked up): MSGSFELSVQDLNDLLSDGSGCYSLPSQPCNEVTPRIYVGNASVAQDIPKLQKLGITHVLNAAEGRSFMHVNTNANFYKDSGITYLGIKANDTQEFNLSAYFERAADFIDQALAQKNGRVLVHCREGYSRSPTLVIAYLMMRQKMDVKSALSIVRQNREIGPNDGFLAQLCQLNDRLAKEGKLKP
Numbers without * were called inactive. The entries come from a sample that favours hits as a whole.

SMILES	DUSP3 inh
CCC(=O)N1c2ccccc2NC2=C(C(=O)CC(c3ccccc3)C2)C1c1cccc(Br)c1 (stereo not given)	4
COc1ccc(C2CC(=O)C3=C(C2)Nc2ccccc2NC3c2ccc(SC)cc2)cc1OC (stereo not given)	43
CCC(C)(C)C1CCc2c(sc(NC(=O)C(C)C)c2C#N)C1 (stereo not given)	-25
CCN1C(=O)/C(=C/c2cccn2C)C(=O)NC1=S	66*
Cc1ccc(C)n1-c1ccc(C(=O)O)c(Cl)c1	47
Cc1cccc(C)c1OCC(=O)Nc1nccs1	1
CCN1C(=O)/C(=C/c2cccc(OC)c2OC)C(=O)NC1=S	24
O=[N+]([O-])c1cccc(C2Nc3ccc(Cl)cc3C3C=CCC32)c1 (stereo not given)	2
CC(=O)c1ccc(N2C(=O)C=CC2=O)cc1	84*
Cc1cc(/C=C2/SC(=S)NC2=O)c(C)n1-c1cccc(Cl)c1	95*
CC1(C)CC(=O)C2=C(C1)Nc1ccccc1NC2c1coc2ccccc2c1=O (stereo not given)	3
COC(=O)c1ccc(C2CC(=O)NC(C)=C2C(=O)OCc2ccccc2)cc1 (stereo not given)	-11
CSCCC(NC(=O)c1cc(COc2ccc(-c3ccccc3)cc2)c(C)o1)C(=O)O (stereo not given)	-8
N#Cc1ccccc1NC(=O)C(Cc1ccc([N+](=O)[O-])cc1)N1C(=O)c2ccccc2C1=O (stereo not given)	-3
Cn1cccc1/C=C1/C(=O)NC(=S)N(c2cccc(Cl)c2)C1=O	75*
CC(C)(C)N1C(=O)c2ccc(C(=O)Nc3cccc(O)c3)cc2C1=O	-16
O=C1OC(c2ccccc2)=C/C1=C/c1ccc(-c2ccc([N+](=O)[O-])cc2Br)o1	0
O=C1CC(Nc2ccc(F)cc2)C(=O)N1c1ccccc1Cl (stereo not given)	7
CCOC(=O)c1c(NC(=O)c2cccs2)sc(C(=O)Nc2cc(C(F)(F)F)ccc2Cl)c1C	-9
O=C(O)CCN1C(=O)c2ccc(S(=O)(=O)c3ccc(C(=O)O)cc3)cc2C1=O	-16
CCc1ccc(-n2c(C)cc(/C=N/NC(=O)c3ccncc3)c2C)cc1	87*
Cn1/c(=N/N=C/C=C/c2ccco2)sc2ccccc21	114*
Cc1ccc(C)n1-c1ccc(C(=O)NN)c(Cl)c1	90*
O=C(COc1ccc(Cl)cc1)Nc1ccccc1C(F)(F)F	-2
CCOc1ccc2oc(-c3ccccc3)c(C(=O)O)c2c1	-21
SMILES	DUSP3 inh
CC1=C(C(=O)OCc2ccccc2)C(c2ccc([N+](=O)[O-])cc2)CC(=O)N1 (stereo not given)	-9
CC1=C/C(=N/S(=O)(=O)c2ccc(C)cc2)C=C(Cl)C1=O	58
COc1ccc(OC)c(/C=N\NC(=O)CNc2ccc(C)cc2)c1	-27
COc1ccc(N(CC(=O)Nc2ccc(C)cc2)S(C)(=O)=O)cc1Cl	-22
O=C1NN(c2ccccc2)C(=O)/C1=C/c1cccn1-c1ccc([N+](=O)[O-])cc1	-1
Cc1c(Cl)cccc1NC(=O)Cn1cnc([N+](=O)[O-])n1	3
CCOc1ccccc1C1Nc2ccccc2NC2=C1C(=O)CC(c1ccc(OC)c(OC)c1)C2 (stereo not given)	44
O=C(/C=C/c1ccc(Cl)cc1)Nc1cccc(Br)c1	-15
CCOc1ccc(Cc2c(C)nc3c(C)cccc3c2Cl)cc1	-29
CC(C)(C)NS(=O)(=O)c1ccc2ccccc2c1	-24
CC(C)c1ccc(/C=C2\SC(=S)NC2=O)cc1	-15
Cc1ccc(N2CCN(/N=C\c3cccc(Br)c3)CC2)cc1	-3
COc1ccccc1NC(=O)C1C2C=CC(C3CC23)C1C(=O)O (stereo not given)	-9
O=C(Nc1ccc(I)cc1Cl)c1cccc(OCc2ccccc2)c1	2
CCOC(=O)c1ccc(NC(=O)CN(c2ccccc2OCC)S(=O)(=O)c2ccccc2)cc1	-8
COc1ccc(C)cc1NC(=O)C(=O)NCCc1ccccc1	-1
